About 83,000 compounds went through this panel and 20% of them were active in at least one assay; those are over-represented in the sample as a whole.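 Cells were grown in 96-well plates and exposed to the test compound at a single concentration for 48 hours; results are reported as percent growth, with values below 10 considered active.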 Active and inactive are the calls of the source.
How the values were obtained:
Test in all cases: NCI-60 one-dose screen, 48 h (100 = growth as untreated, 0 = no growth, -100 = all killed)
Conditions in all cases: 10 µM unless noted
[1] = tested on: NCI-H23 lung
[2] = tested on: NCI-H226 lung
[3] = tested on: NCI-H322M lung
[4] = tested on: HOP-62 NSCLC
[5] = tested on: NCI-H460 lung
[6] = tested on: HOP-92 NSCLC
[7] = tested on: NCI-H522 lung
[8] = tested on: A549/ATCC NSCLC
[9] = tested on: 786-0 renal
[10] = tested on: DU-145 prostate
[11] = tested on: K-562 leukemia
[12] = tested on: MALME-3M melanoma
[13] = tested on: MDA-MB-231 breast
[14] = tested on: RXF 393 renal
[15] = tested on: SF-268 CNS
[16] = tested on: SF-295 CNS
[17] = tested on: SF-539 CNS
[18] = tested on: UACC-257 melanoma
[19] = tested on: M14 melanoma
[20] = tested on: COLO 205 colon

Measured: growth

N#CC1=C(N)Oc2ccc3ccccc3c2C1c1ccccc1 (stereo not drawn)
inactive: [1] 43.9% | [2] 51.6% | [3] 62.1% | [4] 39.7% | [5] 21.7% | [6] 62.6% | [7] 34.7% | [8] 51% | [9] 35.5% | [10] 51.2% | [11] 14.9% | [12] 42.3% | [13] 47% | [14] 23.3% | [15] 52.2% | [17] 11.4% | [18] 61.7% | [19] 13.6%
active: [16] 4.96%

O=C(NO)c1ccc(Cn2c(=O)n(CCc3ccc(O)cc3)c(=O)c3ccccc32)cc1
inactive: [2] 82.5% | [3] 80.4% | [4] 68.1% | [5] 60.4% | [6] 80% | [8] 84.2% | [9] 83.4% | [10] 42.1% | [11] 24.9% | [12] 39.3% | [13] 39.1% | [14] 29.8% | [15] 59.2% | [16] 79.1% | [19] 36.9%
active: [1] -8.51% | [7] 7.74% | [17] 3.09%

N#CCCCCCn1c2ccccc2c2c3[nH]c(=O)[nH]c(=O)c3c3c4ccccc4n(CCCCCC#N)c3c21
inactive: [1] 55.6% | [2] 65.8% | [3] 42.5% | [4] 15.8% | [5] 34.9% | [6] 19.2% | [7] 44.9% | [8] 73.7% | [20] 71.6% | [10] 54.7% | [12] 33.7% | [14] 41.4% | [15] 19.6% | [16] 43.7% | [19] 66.8%
active: [9] 0.172% | [13] -7.94% | [17] -0.187%

O=C(NO)c1ccc(Cn2c(=O)n(-c3ccccc3)c(=O)c3ccccc32)cc1
active: [1] -38.7% | [7] -21.7% | [20] -62.4% | [11] 3.42% | [14] -13.1% | [17] -8.95% | [19] 2.72%
inactive: [2] 41.3% | [3] 38.8% | [4] 29.3% | [5] 39% | [6] 48.4% | [8] 37.7% | [9] 71% | [10] 21.9% | [13] 55.1% | [15] 43.9% | [16] 13.6%

c1ccc2[nH]c(-c3ccc(Nc4nc(N5CCCCC5)nc(N5CCOCC5)n4)cc3)nc2c1
active: [4] -45.2% | [5] 0.809% | [7] 9.25% | [9] -57.3% | [11] -6.74% | [12] -50.2% | [14] -56.1% | [16] -51.4% | [17] 7.95% | [19] -24.5%
inactive: [1] 19.7% | [2] 32.7% | [3] 35% | [6] 43.3% | [8] 13.9% | [10] 39% | [13] 23.1% | [15] 33.8%

O=C(NC(Cc1cn(Cc2ccccc2)cn1)C(=O)O)OCC1c2ccccc2-c2ccccc21 (stereo not drawn)
inactive: [1] 98.7% | [2] 102% | [3] 106% | [4] 101% | [5] 115% | [6] 107% | [7] 84.2% | [8] 104% | [9] 102% | [20] 110% | [10] 113% | [11] 88.8% | [13] 133% | [14] 117% | [15] 107% | [17] 94.6% | [18] 99.1% | [19] 99.8%

COc1ccc(-c2n/c(=C\c3c(O)[nH]c4ccc(OC)cc34)cc3c2=Nc2ccccc2-3)cc1
active: [1] -7.74% | [5] -32.2% | [9] -82.3% | [10] -2.21% | [11] -32.8% | [15] -33.3% | [17] -48% | [19] -40.5%
inactive: [2] 89.2% | [3] 97.8% | [4] 83.4% | [6] 72.1% | [7] 76% | [8] 19.3% | [20] 88.9% | [13] 39% | [18] 83.6%

COc1cc(-c2cc3ncccc3c3nc(N)c4cccnc4c23)cc(OC)c1OC
active: [5] 3.55% | [10] 2.16% | [17] -1.92% | [19] 4.68%
inactive: [1] 24.5% | [2] 38.7% | [3] 44.3% | [4] 27.3% | [6] 41.2% | [7] 17.4% | [8] 12.7% | [9] 12.9% | [11] 16.3% | [12] 50.9% | [13] 36.5% | [14] 10.9% | [15] 29.6% | [16] 12.4% | [18] 44.3%

Nc1ncnc2nc(Br)[nH]c12
inactive: [1] 92.7% | [2] 85.9% | [3] 108% | [4] 98% | [5] 106% | [6] 94.7% | [7] 85.9% | [8] 77.1% | [9] 95.1% | [10] 102% | [11] 89.6% | [12] 100% | [13] 99.8% | [14] 103% | [15] 98.3% | [16] 102% | [17] 103% | [18] 87.7% | [19] 92.1%

Cc1[c-]onc1C.Cc1[c-]onc1C.[Ag].[Ag].[NH-]S(=O)(=O)c1ccc(N=Nc2cc(N=Nc3ccc(S([NH-])(=O)=O)cc3)c3c(NC(=O)C(Cl)Cl)cccc3c2OC(=O)C(Cl)Cl)cc1
inactive: [1] 94.8% | [2] 94.8% | [3] 96% | [4] 84.7% | [5] 57.3% | [8] 80.5% | [9] 104% | [10] 70.5% | [11] 59.7% | [13] 45.8% | [14] 89.2% | [15] 84.5% | [17] 92.8% | [18] 78.5% | [19] 103%
active: [6] 6.01% | [7] -85.7% | [12] 7.7%

CCOc1ccc(NC(=O)c2ccccc2-c2ccccc2C(=O)O)cc1
inactive: [1] 109% | [2] 104% | [3] 106% | [4] 106% | [6] 106% | [7] 104% | [8] 107% | [9] 105% | [20] 113% | [10] 106% | [11] 90.2% | [13] 107% | [14] 114% | [15] 105% | [16] 115% | [17] 117% | [18] 112% | [19] 113%

COc1cccc(-c2nn(-c3ccccc3)cc2-c2ccnc(NCCNS(=O)(=O)c3ccccc3)c2)c1
active: [7] 9.95% | [11] 6.57%
inactive: [1] 39.5% | [2] 41.2% | [3] 62.8% | [4] 58.6% | [6] 19.4% | [8] 34.4% | [9] 42.7% | [20] 10.6% | [10] 57.5% | [12] 69.1% | [13] 18.4% | [14] 63.7% | [15] 50% | [16] 20.6% | [17] 57.1% | [19] 29.8%

c1ccc2c(-c3nc(-c4c[nH]c5ncccc45)cs3)c[nH]c2c1
inactive: [1] 97.5% | [2] 97.9% | [3] 91.1% | [4] 83.2% | [5] 115% | [6] 65.7% | [7] 85.2% | [8] 100% | [9] 93.4% | [10] 112% | [11] 106% | [13] 79.9% | [14] 116% | [15] 111% | [16] 119% | [17] 99.3% | [18] 109% | [19] 99.8%

N#CC1C(=N)Cc2ccccc2-c2ccccc21 (stereo not drawn)
active: [7] 8.86%
inactive: [1] 57.1% | [2] 77.8% | [3] 78.5% | [4] 57.6% | [5] 27% | [6] 49.6% | [8] 42.1% | [9] 65.6% | [10] 75.8% | [11] 16% | [13] 57.2% | [14] 58.4% | [15] 61% | [16] 49% | [17] 63.4% | [18] 51.5% | [19] 16.2%

Nc1c(Cl)cc(N=Nc2ccccc2)cc1Cl
inactive: [1] 88% | [2] 55.2% | [3] 86.7% | [4] 91.4% | [6] 57.7% | [7] 96.8% | [8] 88.2% | [9] 101% | [20] 97.5% | [10] 101% | [11] 92.5% | [13] 84.2% | [14] 108% | [15] 102% | [16] 89.7% | [17] 103% | [18] 100% | [19] 105%

COc1ccc(/C=C/C(=O)c2ccc([N+](=O)[O-])cc2)cc1
inactive: [1] 104% | [2] 102% | [3] 102% | [4] 104% | [6] 87.7% | [7] 83.7% | [8] 100% | [9] 94.7% | [20] 114% | [10] 109% | [11] 101% | [13] 94.5% | [14] 110% | [15] 106% | [16] 114% | [17] 104% | [18] 110% | [19] 106%

COc1ccc(C(=O)c2cc(OC)c(OC)c(OC)c2)cc1/C=C/C(=O)c1cc(OC)c(OC)c(OC)c1
inactive: [1] 79.9% | [2] 89.5% | [3] 91.2% | [4] 117% | [6] 83.8% | [7] 84% | [8] 92.9% | [9] 104% | [20] 95.5% | [10] 83.4% | [11] 99.8% | [12] 86.1% | [13] 62.8% | [14] 70% | [15] 88.7% | [17] 94% | [18] 81.6% | [19] 81.4%
